# Targets with a hit are over-represented here; the source holds about 7,900 in all. About 0.6% of all pairs of compound and target were hits. A number with no mark means an inactive call.
# Legend:
# Assay in all cases: log2 fold change, soluble protein after heating vs DMSO (PISA); higher = thermal stabilisation; K562 cells, 10 uM, 30 min; active = over 0.2 and 3.5 SD of the protein, either way, in both replicates (recomputed)
# [1] = compound: CC[C@@H]1C(=O)N(C)c2cnc(Nc3ccc(C(=O)NC4CCN(C)CC4)cc3OC)nc2N1C1CCCC1
# In short: (§1)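 K562 cells at 2×10^6 cells/mL were treated for 30 min with 10 μM compound, and aliquots were heated for 3 min over 48°C-58°C before pooling. Extraction used PBS with 0.5% NP-40 at 4°C, and soluble protein was the supernatant after 21,000xg for 90 min, measured by TMTpro 16plex LC-MS/MS with channel sums equalised. Thermal stability values, relative to control samples and from duplicates, are log2 fold changes.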
# volasertib = compound: CC[C@@H]1C(=O)N(C)c2cnc(Nc3ccc(C(=O)N[C@H]4CC[C@H](N5CCN(CC6CC6)CC5)CC4)cc3OC)nc2N1C(C)C [volasertib]
# In short: as §1
# [2] = compound: CC[C@H](C)N1C=C(C2=C(C=C(C=C21)C3=CN=C(C=C3)N4CCNCC4)C(=O)NCC5=C(C=C(NC5=O)C)C)C
# In short: as §1
# epoxomicin = compound: CC[C@H](C)[C@@H](C(=O)N[C@@H]([C@@H](C)O)C(=O)N[C@@H](CC(C)C)C(=O)[C@]1(CO1)C)NC(=O)[C@H]([C@@H](C)CC)N(C)C(=O)C [epoxomicin]
# In short: as §1
# [3] = compound: CCn1c(C(=O)N(C2CC2)C2CC2)cc2c3c(ncn3C)c(Nc3cc(C)n(C)n3)nc21
# In short: as §1
# [4] = compound: CCn1cc(-c2ccnc3[nH]c(-c4cccc(CN(C)C)c4)cc23)c(-c2ccc(NC(=O)N(C)C)cc2)n1
# In short: as §1
# [5] = compound: CN(C)CC(=O)Nc1ccc2[nH]c(=O)c3ccccc3c2c1
# In short: as §1
# rosiglitazone = compound: CN(CCOC1=CC=C(C=C1)C[C@H]2C(=O)NC(=O)S2)C3=CC=CC=N3 (racemic) [rosiglitazone]
# In short: as §1
# [6] = compound: CN1C2=C(C3=C1C(=O)N(N=C3)CC4=CC(=CC=C4)N)SC(=C2)S(=O)C
# In short: as §1
# [7] = compound: CN1CCC(CNc2ccc3ncc(-c4cccc(OC(F)(F)F)c4)n3n2)CC1
# In short: as §1
# saracatinib = compound: CN1CCN(CCOc2cc(OC3CCOCC3)c3c(Nc4c(Cl)ccc5c4OCO5)ncnc3c2)CC1 [saracatinib]
# In short: as §1
# sotrastaurin = compound: CN1CCN(c2nc(C3=C(c4c[nH]c5ccccc45)C(=O)NC3=O)c3ccccc3n2)CC1 [sotrastaurin]
# In short: as §1
# alvocidib = compound: CN1CC[C@H](c2c(O)cc(O)c3c(=O)cc(-c4ccccc4Cl)oc23)[C@H](O)C1 [alvocidib]
# In short: as §1
# Tubastatin A = compound: CN1CCc2c(c3ccccc3n2Cc2ccc(C(=O)NO)cc2)C1 [Tubastatin A]
# In short: as §1
# [8] = compound: CNC(=O)C1=CC=CC=C1NC2=NC(=NC=C2Cl)NC3=C(C=C(C=C3)N4CCOCC4)OC
# In short: as §1
# defactinib = compound: CNC(=O)c1ccc(Nc2ncc(C(F)(F)F)c(NCc3nccnc3N(C)S(C)(=O)=O)n2)cc1 [defactinib]
# In short: as §1
# rucaparib = compound: CNCc1ccc(-c2[nH]c3cc(F)cc4c3c2CCNC4=O)cc1 [rucaparib]
# In short: as §1
# [9] = compound: CNc1nc(-c2ccc3c(N)n[nH]c3c2)cc(N2C[C@@H](C(=O)NC3CCCCC3)CC[C@H]2C)n1
# In short: as §1
# encorafenib = compound: COC(=O)N[C@@H](C)CNc1nccc(-c2cn(C(C)C)nc2-c2cc(Cl)cc(NS(C)(=O)=O)c2F)n1 [encorafenib]
# In short: as §1
# [10] = compound: COC(=O)[C@H](CCSC)NC(=O)C1=C(C=C(C=C1)NC[C@H](CS)N)C2=CC=CC=C2
# In short: as §1
# UniProt Q9H814, sequence (Q9H814 whole entry, looked up): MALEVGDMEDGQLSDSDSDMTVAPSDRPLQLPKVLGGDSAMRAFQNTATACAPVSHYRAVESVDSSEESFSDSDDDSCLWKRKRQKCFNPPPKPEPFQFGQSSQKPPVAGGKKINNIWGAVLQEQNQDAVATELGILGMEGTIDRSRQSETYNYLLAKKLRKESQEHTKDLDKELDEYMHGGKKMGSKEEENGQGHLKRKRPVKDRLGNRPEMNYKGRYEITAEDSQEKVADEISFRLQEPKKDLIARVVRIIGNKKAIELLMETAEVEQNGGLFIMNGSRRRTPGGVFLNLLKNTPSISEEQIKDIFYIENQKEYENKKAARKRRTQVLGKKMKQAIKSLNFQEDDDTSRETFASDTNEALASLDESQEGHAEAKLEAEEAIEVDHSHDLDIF
# UniProt Q9NW08, sequence (Q9NW08 whole entry, looked up): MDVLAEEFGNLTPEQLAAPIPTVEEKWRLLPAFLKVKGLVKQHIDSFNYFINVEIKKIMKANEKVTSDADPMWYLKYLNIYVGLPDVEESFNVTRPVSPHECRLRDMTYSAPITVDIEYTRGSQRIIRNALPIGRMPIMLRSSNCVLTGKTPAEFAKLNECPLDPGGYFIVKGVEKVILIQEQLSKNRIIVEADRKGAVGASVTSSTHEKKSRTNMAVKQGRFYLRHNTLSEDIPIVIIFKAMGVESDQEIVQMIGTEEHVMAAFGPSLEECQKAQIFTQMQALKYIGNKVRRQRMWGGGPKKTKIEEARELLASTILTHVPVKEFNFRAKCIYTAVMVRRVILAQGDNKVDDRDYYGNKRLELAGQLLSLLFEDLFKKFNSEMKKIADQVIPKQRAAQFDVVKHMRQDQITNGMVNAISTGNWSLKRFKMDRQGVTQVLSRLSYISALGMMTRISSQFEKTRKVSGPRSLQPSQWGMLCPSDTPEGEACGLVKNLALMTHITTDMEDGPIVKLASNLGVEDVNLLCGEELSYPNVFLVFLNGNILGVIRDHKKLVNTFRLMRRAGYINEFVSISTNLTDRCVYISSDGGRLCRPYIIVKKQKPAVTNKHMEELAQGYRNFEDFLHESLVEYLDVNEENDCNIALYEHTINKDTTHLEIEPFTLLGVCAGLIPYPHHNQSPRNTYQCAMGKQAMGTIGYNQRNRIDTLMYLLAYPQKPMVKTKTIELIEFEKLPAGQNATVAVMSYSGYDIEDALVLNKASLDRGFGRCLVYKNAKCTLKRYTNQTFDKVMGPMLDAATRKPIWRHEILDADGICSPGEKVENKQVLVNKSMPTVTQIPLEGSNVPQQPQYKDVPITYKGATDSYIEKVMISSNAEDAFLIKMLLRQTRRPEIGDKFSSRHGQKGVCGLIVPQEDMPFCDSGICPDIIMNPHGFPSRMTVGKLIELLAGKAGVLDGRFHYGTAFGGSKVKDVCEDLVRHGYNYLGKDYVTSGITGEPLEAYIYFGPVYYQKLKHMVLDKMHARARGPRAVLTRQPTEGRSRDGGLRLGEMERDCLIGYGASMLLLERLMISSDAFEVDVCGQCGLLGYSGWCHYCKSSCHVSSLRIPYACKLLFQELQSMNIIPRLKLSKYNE
# UniProt Q5JRX3, sequence (Q5JRX3 whole entry, looked up): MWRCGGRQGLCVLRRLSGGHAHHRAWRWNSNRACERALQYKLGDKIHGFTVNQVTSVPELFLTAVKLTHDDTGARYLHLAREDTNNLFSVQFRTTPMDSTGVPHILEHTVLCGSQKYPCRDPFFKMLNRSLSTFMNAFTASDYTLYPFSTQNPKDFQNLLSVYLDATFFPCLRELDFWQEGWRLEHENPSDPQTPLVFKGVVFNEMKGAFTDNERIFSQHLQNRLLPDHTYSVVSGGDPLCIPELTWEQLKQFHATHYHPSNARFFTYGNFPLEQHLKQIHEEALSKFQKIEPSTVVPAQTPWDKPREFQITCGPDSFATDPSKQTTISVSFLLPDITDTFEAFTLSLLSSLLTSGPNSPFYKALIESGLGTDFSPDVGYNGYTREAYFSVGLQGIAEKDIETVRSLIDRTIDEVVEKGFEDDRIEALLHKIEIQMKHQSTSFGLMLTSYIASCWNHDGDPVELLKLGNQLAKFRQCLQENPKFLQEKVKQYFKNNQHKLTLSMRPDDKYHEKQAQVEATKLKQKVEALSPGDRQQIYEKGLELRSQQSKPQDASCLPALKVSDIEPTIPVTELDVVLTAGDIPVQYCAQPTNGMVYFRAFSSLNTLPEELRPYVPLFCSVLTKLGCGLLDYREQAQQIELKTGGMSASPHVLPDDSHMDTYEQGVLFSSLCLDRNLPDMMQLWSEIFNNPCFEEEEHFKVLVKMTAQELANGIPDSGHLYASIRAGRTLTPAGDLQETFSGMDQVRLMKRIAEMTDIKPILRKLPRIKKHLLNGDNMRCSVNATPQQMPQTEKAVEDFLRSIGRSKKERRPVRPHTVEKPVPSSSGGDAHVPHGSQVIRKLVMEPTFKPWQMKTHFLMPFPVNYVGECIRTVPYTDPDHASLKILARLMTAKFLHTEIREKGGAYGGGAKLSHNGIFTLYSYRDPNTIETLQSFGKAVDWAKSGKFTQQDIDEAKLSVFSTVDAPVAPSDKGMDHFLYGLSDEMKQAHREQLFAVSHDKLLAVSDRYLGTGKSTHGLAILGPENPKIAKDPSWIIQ
# UniProt P09884, sequence (P09884 whole entry, looked up): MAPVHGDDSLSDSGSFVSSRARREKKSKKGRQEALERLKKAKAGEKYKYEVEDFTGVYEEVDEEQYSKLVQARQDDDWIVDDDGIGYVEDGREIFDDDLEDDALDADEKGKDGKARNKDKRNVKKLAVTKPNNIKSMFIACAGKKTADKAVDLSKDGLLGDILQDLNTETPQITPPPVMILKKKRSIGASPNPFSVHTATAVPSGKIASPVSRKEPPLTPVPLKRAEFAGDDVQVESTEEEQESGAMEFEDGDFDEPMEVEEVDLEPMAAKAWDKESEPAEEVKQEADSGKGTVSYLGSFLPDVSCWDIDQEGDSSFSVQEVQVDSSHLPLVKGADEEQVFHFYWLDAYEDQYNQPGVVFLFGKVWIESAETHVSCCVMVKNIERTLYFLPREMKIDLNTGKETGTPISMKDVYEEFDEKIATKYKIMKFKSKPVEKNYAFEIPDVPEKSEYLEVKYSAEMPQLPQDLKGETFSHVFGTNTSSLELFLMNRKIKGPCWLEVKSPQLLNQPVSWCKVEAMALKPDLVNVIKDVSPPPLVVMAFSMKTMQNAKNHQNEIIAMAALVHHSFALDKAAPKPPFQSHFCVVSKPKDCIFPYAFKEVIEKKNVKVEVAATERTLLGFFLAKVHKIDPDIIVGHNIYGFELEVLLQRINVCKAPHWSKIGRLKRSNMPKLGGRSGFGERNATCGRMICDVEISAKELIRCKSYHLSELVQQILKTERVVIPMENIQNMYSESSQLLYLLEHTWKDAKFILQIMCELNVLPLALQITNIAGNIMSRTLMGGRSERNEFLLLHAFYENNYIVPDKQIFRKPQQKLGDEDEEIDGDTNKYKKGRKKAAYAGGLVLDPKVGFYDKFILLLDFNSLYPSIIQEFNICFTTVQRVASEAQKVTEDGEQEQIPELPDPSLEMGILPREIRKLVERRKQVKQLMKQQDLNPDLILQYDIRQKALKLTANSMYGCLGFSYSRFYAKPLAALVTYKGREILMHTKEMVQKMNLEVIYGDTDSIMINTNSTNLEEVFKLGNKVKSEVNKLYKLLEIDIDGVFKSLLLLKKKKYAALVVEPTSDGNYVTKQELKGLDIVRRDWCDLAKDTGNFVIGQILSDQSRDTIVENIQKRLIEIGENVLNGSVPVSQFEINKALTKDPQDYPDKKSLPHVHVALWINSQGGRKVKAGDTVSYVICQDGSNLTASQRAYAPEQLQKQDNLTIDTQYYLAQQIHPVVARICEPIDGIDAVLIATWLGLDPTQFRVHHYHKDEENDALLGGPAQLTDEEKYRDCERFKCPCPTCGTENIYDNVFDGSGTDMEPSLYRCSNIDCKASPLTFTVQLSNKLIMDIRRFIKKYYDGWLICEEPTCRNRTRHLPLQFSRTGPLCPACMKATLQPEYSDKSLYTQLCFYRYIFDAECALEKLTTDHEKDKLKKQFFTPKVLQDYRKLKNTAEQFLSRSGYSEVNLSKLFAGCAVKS
# UniProt O14974, sequence (O14974 whole entry, looked up): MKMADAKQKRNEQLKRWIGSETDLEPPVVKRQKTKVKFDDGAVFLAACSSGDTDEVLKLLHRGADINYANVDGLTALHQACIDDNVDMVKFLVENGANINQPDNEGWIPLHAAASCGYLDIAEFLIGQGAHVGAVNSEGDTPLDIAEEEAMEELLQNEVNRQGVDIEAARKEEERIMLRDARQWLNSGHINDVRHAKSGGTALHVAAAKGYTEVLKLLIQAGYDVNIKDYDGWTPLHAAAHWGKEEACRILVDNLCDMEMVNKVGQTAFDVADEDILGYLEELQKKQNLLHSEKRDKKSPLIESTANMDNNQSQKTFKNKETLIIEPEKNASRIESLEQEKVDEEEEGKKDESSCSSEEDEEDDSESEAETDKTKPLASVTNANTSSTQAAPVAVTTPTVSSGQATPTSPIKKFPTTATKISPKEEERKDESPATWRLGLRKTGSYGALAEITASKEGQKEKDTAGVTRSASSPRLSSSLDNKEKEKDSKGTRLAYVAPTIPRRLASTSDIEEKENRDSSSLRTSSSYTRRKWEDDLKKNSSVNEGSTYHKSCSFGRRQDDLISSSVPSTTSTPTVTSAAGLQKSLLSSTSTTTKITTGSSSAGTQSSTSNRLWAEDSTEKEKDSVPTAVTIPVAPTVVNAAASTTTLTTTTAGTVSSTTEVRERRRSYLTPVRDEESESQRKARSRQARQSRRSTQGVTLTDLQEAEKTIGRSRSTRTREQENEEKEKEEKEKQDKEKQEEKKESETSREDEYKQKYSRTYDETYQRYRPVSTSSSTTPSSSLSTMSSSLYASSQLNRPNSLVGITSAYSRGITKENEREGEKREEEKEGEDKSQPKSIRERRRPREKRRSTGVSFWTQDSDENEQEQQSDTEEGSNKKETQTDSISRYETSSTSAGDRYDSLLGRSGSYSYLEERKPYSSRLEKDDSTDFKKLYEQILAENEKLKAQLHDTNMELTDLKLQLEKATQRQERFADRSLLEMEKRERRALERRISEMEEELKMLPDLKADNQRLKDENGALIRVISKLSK
Target,log2 fold change [1],log2 fold change (volasertib),log2 fold change [2],log2 fold change (epoxomicin),log2 fold change [3],log2 fold change [4],log2 fold change [5],log2 fold change (rosiglitazone),log2 fold change [6],log2 fold change [7],log2 fold change (saracatinib),log2 fold change (sotrastaurin),log2 fold change (alvocidib),log2 fold change (Tubastatin A),log2 fold change [8],log2 fold change (defactinib),log2 fold change (rucaparib),log2 fold change [9],log2 fold change (encorafenib),log2 fold change [10]
POLA1 (UniProt P09884),-0.048,-0.466 (active),0.059,0.045,-0.014,-0.089,0.032,0.046,-0.012,-0.163,0.006,-0.096,-0.163,0.025,0.079,-0.156,-0.126,-0.016,-0.005,-0.035
PARG (UniProt Q86W56),0.036,-0.025,0.059,0.004,-0.126,-0.016,0.09,0.059,0.005,-0.126,0.003,-0.102,-0.19,0.051,-0.113,-0.068,0.044,0.115,0.034,-0.025
PEX13 (UniProt Q92968),-0.053,-0.049,-0.038,-0.009,0.076,0.047,0.019,0.021,0.02,-0.378,-0.067,-0.083,0.022,0.061,-0.061,-0.011,-0.058,0.008,0.047,-0.087
PSMD1 (UniProt Q99460),0.042,0.146,-0.001,-0.278,0.015,0.028,-0.005,-0.026,0.043,0.059,-0.033,-0.064,0.051,0.016,0,0.087,-0.003,0.048,0.062,0.018
PUM1 isoform 3 (UniProt Q14671),-0.075,-0.302 (active),0.036,0.023,-0.007,-0.018,0.015,0.033,0.044,-0.123,-0.01,-0.023,-0.059,0.004,-0.019,-0.078,0.082,-0.039,-0.01,0.001
POLR3B (UniProt Q9NW08),0.029,-0.44,0.134,0.07,-0.069,-0.028,0.075,0.035,0.105,-0.058,-0.056,-0.129,-0.074,-0.045,-0.004,-0.03,-0.032,-0.047,0.039,-0.028
PITRM1 isoform 2 (UniProt Q5JRX3),0.048,0.489 (active),0.166,-0.029,0.074,-0.084,0.023,0.03,-0.124,-0.189,-0.016,-0.045,-0.022,0.009,-0.027,-0.034,-0.051,0.09,-0.032,-0.005
PTRHD1 (UniProt Q6GMV3),0.106,0.037,-0.028,0.415 (active),0.064,0.086,-0.056,0.048,0.019,0.078,-0.057,0.061,-0.062,0.052,0.025,0,-0.015,-0.022,-0.064,0.003
PRPF31 (UniProt Q8WWY3),-0.113,-0.548 (active),0.172,0.049,-0.058,-0.079,0.181,0.104,-0.041,-0.348,-0.093,-0.15,-0.193,0.144,-0.033,-0.456 (active),-0.068,0.033,0.011,-0.037
PHAX (UniProt Q9H814),-0.03,-0.106,0.027,-0.041,0.014,0.111,0.011,-0.007,-0.054,0.042,0.013,0.001,-0.15,0.003,-0.028,-0.138,-0.031,-0.037,-0.034,0.037
PRPF4B (UniProt Q13523),0.025,-0.17,0.027,-0.174,-0.005,0.104,-0.049,0.011,0.081,0.019,-0.064,-0.047,-0.052,0.085,-0.209,-0.32,0.022,-0.146,0.02,0.046
PHKG2 (UniProt P15735),-0.155,-0.195,0.054,-0.004,0.01,0.043,-0.002,0.018,-0.027,-0.156,0.002,-0.071,-0.069,0.029,0.167,0.026,-0.032,0.1,0.181,-0.025
PSMD6 (UniProt Q15008),0.09,0.18,0.01,-0.247,-0.009,0.063,-0.023,-0.029,0.029,0.061,-0.044,-0.035,0.056,0.025,0.013,0.046,0.051,0.062,0.056,-0.021
PPP1R12A (UniProt O14974),-0.136,-0.468 (active),0.066,0.067,-0.028,-0.229,0,0.059,-0.016,-0.536 (active),-0.048,-0.054,-0.187,0.01,-0.052,-0.187,-0.012,-0.197,0.057,-0.043
POLD3 (UniProt Q15054),-0.147,-0.101,0.008,0.126,-0.071,-0.037,0.067,0.513,0.051,-0.118,-0.035,-0.131,-0.229,0.137,0.01,-0.225,0.018,0.042,0.082,-0.047
